We go through 9 compounds from PubChem BioAssay.

Test [1] concerns PRMT1 (protein arginine N-methyltransferase 1). The experiment in a line: PRMT1 binders on small-molecule microarrays, primary screen, biochemical, small-molecule microarray, 635 nm fluorescence (AID 1088).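 Also: binding of Prmt1 protein to compounds spotted on small-molecule microarray slides.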 The note with it: small-molecule microarray binding, higher = more signal.
A short description of test [2]: yeast growth modulation, basal conditions, primary screen, YJM789 clinical isolate, OD600, 24 h (AID 1089).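 Also: growth of clinical yeast isolate S. cerevisiae YJM 789 seeded 1000 cells per well; test concentration not given here.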 As to conditions: S. cerevisiae YJM789 growth, higher = more signal, called active from +8 up or from −8 down.
Test [3] in a line: fission yeast growth modulation, primary screen, strain 972, OD600, 24 h, no modulator (AID 1090).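 Also: basal condition with compound alone and no growth modifier present; test concentration not given here.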 The note with it: S. pombe 972 growth, higher = more signal, called active from +8 up or from −8 down.
Test [4] can be described thus: S. cerevisiae growth modulation with rapamycin, primary screen, strain BY4716, OD600, 96 h (AID 1091). Also: test concentration not given here. As to conditions: higher = more signal, called active from +8 up or from −8 down.
Test [5] deals with Torsin-1A-interacting protein 2 (Homo sapiens) (UniProt Q8NFQ8). The experiment in a line: LULL1 binders on small-molecule microarray, primary screen, cell lysate, human LULL1 lysate, 635/667 nm fluorescence (AID 1092).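 Also: probe is lysate of COS7 cells overexpressing human LULL1; score merges per-feature 667 nm fluorescence with signal-to-noise.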 The note with it: hLULL1 lysate binding, 635 nm fluorescence, higher = more signal.
Sequence of Torsin-1A-interacting protein 2 (Homo sapiens) (Q8NFQ8 whole entry, looked up): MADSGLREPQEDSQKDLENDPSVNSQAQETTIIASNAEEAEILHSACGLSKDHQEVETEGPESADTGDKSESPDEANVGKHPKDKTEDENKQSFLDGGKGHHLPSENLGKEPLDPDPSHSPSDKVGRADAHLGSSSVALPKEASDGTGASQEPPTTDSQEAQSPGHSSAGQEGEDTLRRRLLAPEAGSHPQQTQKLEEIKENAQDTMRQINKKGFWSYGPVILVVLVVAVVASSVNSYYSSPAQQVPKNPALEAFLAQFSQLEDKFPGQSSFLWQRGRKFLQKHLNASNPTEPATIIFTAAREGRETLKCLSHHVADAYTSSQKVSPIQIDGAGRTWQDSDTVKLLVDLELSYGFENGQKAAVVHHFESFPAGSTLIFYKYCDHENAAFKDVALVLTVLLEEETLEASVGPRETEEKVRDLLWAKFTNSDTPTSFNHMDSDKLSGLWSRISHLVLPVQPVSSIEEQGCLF
Test [6] in a line: E. coli growth modulation, two-sided OD650, primary screen, E. coli filamentation project, strain DRC41, 24 h (AID 1093).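 Also: MC1000 strain lacking acrAB efflux and sulA so SOS filamentation is blocked; test concentration not given here.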 The note with it: OD650, 24 h, higher = more signal, called active from +8 up or from −8 down.
A short description of test [7]: small-molecule microarray binders of probe aLefty2, primary screen, biochemical, biotinylated probe, 635/667 nm fluorescence (AID 1094).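 Also: score merges spot fluorescence near 667 nm with spot signal-to-noise ratio.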 As to conditions: higher = more signal.
For test [8], the system named is Noggin (protein binding on small-molecule microarray). The experiment in a line: Noggin binders on small-molecule microarray, primary screen, biochemical, 635/667 nm fluorescence (AID 1095).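 Also: score merges 667 nm feature fluorescence with signal to noise over triplicate slides.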 As to conditions: 635 nm fluorescence, higher = more signal.
Test [9] has as its target Neurogenic locus notch homolog protein 3 (Homo sapiens) (UniProt Q9UM47). The experiment in a line: NOTCH3 binders on small-molecule microarray, primary screen, biochemical, 635/667 nm fluorescence (AID 1096). The note with it: NOTCH3 binding, 635 nm fluorescence, higher = more signal.
A short description of test [10]: small-molecule microarray binders of probe aEGFR, primary screen, biochemical, biotinylated probe, 635/667 nm fluorescence (AID 1097).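 Also: probe is a biotinylated anti-EGFR antibody binding compounds printed on slides; score combines fluorescence near 667 nm and signal to noise of each spot.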 As to conditions: higher = more signal.
Test [11] relates to Plasmodium falciparum Sir2 (PF13_0152, Sir2A). The experiment in a line: pfSir2 binders on small-molecule microarrays, primary screen, biochemical, small-molecule microarray, 635 nm fluorescence (AID 1098).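 Also: score merges spot fluorescence intensity with its signal-to-noise ratio.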 As to conditions: small-molecule microarray binding, fluorescence 635 nm; higher = more signal.
A short description of test [12]: small-molecule microarray binders of probe aDKK1, primary screen, biochemical, biotinylated probe, 635/667 nm fluorescence (AID 1099).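 Also: score merges 667nm spot fluorescence with signal to noise across triplicate slides; reference of the scale not given here.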 As to conditions: higher = more signal.
Test [13] is described as follows: small-molecule microarray binders of probe aCHRDL2, primary screen, biochemical, biotinylated probe, 635/667 nm fluorescence (AID 1100). The note with it: higher = more signal.
Test [14] in a line: splicing luciferase reporter signal modulators, primary screen, spliceosome inhibition project, cell-based, HEK293, splice +/- reporter (AID 1101).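 Also: HEK293 cells carrying a splicing-competent luciferase reporter gene; test concentration not given here.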 As to conditions: luminescence, 24 h, higher = more signal, called active from +8 up or from −8 down. Background: Reporter assays use an easily measured gene product as a stand-in for the process of interest.
The target of test [15] is Fibroblast growth factor 10 (Homo sapiens) (UniProt O15520). The experiment in a line: FGF10 binders on small-molecule microarrays, primary screen, biochemical, small-molecule microarray, 635 nm fluorescence (AID 1102). As to conditions: FGF10 binding, fluorescence 635 nm, higher = more signal.
Sequence of Fibroblast growth factor 10 (Homo sapiens) (O15520 whole entry, looked up): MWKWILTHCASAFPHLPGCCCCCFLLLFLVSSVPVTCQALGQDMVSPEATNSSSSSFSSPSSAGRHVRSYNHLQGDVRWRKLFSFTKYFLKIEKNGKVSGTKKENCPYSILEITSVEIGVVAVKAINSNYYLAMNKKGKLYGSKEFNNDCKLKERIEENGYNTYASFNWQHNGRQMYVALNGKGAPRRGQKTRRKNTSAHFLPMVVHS
Test [16] has as its system glycogen synthase kinase-3 (GSK3A per assay name; protocol says GSK3B). The experiment in a line: GSK3 binders on small-molecule microarrays, primary screen, biochemical, small-molecule microarray, 635 nm fluorescence, GSK3A (AID 1103). Also: the record names both GSK3A and GSK3B. As to conditions: small-molecule microarray binding, fluorescence 635 nm; higher = more signal.
In test [17] the target is Epidermal growth factor receptor (Homo sapiens) (UniProt P00533). The experiment in a line: EGFR binders on small-molecule microarrays, primary screen, biochemical, small-molecule microarray, 635 nm fluorescence (AID 1104).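 Also: score merges 667 nm emission intensity with spot signal to noise over triplicate slides.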 The note with it: EGFR binding, higher = more signal.
Sequence of Epidermal growth factor receptor (Homo sapiens) (P00533 whole entry, looked up): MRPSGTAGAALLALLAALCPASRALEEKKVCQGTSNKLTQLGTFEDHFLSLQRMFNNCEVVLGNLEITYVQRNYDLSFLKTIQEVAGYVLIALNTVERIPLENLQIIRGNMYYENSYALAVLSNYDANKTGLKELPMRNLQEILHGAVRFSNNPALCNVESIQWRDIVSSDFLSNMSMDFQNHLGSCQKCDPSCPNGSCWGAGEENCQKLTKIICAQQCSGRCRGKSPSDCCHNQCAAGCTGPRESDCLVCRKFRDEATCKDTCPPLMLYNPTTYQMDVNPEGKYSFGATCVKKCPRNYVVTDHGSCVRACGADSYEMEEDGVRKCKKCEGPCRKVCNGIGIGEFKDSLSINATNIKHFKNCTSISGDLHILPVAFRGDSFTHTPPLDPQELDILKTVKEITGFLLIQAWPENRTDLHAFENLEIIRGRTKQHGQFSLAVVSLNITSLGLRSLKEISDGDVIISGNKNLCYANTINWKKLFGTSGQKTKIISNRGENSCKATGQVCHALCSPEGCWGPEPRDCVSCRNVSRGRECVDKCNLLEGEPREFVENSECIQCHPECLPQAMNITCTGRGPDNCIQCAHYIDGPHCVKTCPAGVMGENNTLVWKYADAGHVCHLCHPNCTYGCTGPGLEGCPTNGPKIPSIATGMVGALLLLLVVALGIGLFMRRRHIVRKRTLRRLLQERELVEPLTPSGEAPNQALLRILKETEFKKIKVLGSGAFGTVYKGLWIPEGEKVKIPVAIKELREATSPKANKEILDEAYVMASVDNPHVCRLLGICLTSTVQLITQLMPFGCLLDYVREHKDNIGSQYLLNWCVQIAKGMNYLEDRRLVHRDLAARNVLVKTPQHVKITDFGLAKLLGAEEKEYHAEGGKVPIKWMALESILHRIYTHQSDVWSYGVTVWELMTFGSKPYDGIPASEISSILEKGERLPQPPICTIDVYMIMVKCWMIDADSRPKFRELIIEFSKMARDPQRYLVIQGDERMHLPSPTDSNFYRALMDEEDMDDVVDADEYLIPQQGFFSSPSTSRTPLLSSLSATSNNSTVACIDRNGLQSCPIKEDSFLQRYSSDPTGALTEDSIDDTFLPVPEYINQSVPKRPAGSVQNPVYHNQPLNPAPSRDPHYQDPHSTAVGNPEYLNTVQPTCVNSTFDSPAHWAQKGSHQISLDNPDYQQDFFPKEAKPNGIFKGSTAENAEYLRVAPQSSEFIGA
The target in test [18] is Follistatin-related protein 3 (Homo sapiens) (UniProt O95633). The experiment in a line: FSTL3 binders on small-molecule microarrays, primary screen, biochemical, small-molecule microarray, 635 nm fluorescence (AID 1105).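 Also: score merges emission near 667 nm and signal to noise per printed spot across three slides.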 As to conditions: FSTL3 binding, higher = more signal.
Sequence of Follistatin-related protein 3 (Homo sapiens) (O95633 whole entry, looked up): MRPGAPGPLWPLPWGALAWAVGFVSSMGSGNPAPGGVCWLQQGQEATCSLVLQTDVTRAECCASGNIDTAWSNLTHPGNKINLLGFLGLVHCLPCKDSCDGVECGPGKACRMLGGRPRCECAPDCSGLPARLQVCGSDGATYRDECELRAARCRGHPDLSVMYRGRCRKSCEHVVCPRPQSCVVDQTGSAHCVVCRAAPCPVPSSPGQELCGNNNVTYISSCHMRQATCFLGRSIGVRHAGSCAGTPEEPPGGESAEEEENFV
In test [19] the target is Dickkopf-related protein 1 (Homo sapiens) (UniProt O94907). The experiment in a line: DKK1 binders on small-molecule microarrays, primary screen, biochemical, small-molecule microarray, 635 nm fluorescence scan (AID 1106).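 Also: score merges emission near 667 nm with signal to noise over three replicate slides.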 As to conditions: DKK1 binding, higher = more signal.
Sequence of Dickkopf-related protein 1 (Homo sapiens) (O94907 whole entry, looked up): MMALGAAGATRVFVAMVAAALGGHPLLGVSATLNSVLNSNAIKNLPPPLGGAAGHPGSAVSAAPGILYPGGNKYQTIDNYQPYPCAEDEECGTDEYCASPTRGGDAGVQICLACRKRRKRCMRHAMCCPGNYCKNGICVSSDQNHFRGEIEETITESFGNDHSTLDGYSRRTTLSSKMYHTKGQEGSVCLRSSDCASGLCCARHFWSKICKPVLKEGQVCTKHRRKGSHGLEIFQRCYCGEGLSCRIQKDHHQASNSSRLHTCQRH
Test [20] concerns Inhibin beta A chain (activin A). The experiment in a line: INHBA (activin A) binders on microarrays, primary screen, biochemical, small-molecule microarray, 635 nm fluorescence scan (AID 1107).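 Also: mouse activin A protein probed at 4.33 µg/mL on printed slides; score merges bound-protein fluorescence near 667 nm with spot signal-to-noise.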 The note with it: small-molecule microarray binding, higher = more signal.

The source made the active and inactive calls.

Sequence of Neurogenic locus notch homolog protein 3 (Homo sapiens) (Q9UM47 whole entry, looked up): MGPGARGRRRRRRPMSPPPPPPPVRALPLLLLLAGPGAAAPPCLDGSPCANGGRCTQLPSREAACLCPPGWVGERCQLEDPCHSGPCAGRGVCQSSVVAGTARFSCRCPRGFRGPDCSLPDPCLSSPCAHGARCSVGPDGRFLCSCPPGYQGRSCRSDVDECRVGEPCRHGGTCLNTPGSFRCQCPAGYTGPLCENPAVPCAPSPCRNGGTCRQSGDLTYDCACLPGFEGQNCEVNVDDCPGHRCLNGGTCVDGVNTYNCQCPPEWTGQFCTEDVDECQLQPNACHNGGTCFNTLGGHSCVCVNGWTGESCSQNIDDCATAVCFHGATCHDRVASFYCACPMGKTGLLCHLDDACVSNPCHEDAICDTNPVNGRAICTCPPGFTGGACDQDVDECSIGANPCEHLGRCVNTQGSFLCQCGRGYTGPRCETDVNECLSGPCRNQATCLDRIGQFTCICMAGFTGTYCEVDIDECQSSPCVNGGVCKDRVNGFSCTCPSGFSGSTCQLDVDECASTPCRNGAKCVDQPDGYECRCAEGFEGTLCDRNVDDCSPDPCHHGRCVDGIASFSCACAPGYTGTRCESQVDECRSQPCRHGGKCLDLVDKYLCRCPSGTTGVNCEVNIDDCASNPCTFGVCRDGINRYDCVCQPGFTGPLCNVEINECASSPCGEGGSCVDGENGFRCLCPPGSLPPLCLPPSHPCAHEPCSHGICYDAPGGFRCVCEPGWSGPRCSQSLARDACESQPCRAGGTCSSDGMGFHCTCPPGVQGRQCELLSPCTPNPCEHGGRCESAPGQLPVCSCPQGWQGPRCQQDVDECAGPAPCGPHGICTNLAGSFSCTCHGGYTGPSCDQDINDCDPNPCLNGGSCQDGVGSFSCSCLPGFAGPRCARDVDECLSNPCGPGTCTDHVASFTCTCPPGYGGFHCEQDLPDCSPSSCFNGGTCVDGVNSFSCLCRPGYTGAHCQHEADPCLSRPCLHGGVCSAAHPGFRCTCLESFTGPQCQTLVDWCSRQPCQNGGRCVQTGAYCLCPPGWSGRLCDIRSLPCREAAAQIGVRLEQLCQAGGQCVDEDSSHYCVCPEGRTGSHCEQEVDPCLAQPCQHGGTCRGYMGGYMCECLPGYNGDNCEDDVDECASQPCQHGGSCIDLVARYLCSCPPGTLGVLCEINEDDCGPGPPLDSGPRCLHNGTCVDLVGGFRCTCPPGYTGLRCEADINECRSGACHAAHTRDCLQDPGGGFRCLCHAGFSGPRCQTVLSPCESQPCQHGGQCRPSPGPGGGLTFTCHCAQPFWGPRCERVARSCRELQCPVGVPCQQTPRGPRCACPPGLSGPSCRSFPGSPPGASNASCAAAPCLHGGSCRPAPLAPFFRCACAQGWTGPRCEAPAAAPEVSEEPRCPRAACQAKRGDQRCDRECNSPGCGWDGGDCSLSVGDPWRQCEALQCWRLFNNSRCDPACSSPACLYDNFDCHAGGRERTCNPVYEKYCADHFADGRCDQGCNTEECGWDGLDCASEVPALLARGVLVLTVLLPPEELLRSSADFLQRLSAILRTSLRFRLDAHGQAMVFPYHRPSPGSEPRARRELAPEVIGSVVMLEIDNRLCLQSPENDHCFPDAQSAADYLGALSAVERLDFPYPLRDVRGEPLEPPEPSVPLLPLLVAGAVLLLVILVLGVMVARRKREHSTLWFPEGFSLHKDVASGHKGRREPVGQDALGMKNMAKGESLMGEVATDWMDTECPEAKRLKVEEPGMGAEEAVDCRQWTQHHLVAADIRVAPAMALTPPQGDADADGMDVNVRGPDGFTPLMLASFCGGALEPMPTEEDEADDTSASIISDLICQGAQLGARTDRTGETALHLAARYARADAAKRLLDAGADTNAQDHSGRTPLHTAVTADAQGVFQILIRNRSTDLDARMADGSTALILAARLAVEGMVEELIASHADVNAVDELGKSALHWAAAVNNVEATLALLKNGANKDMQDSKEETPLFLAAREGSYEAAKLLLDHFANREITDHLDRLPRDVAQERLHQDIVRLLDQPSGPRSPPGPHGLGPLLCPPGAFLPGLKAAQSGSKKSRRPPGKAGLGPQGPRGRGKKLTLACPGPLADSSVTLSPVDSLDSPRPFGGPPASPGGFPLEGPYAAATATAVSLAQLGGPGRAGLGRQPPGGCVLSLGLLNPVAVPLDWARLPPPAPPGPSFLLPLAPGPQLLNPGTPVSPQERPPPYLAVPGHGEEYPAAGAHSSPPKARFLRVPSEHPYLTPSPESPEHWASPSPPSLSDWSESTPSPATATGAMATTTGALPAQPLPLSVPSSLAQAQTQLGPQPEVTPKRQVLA

Turning to `COC(=O)CC=C[C@@H](C)[C@@H](C=NO[C@@H](C)c1cc(-c2c(C)cc(C)cc2C)no1)NS(=O)(=O)c1ccc(C)cc1`, the composite z-score in test [1] was -0.84; in test [5] it was -0.227; in [7] it was 0.0221; in test [8], -2.2; in test [9], -2.03; in test [10] it was -0.224. Also, the composite z-score in test [11] is -0.775; in [12], 0.437; in [13], 0.969; in test [15] it was -1.93; in test [16], -1.46; in [17] it was -1.16. Further, the results for the composite z-score in [18], in test [19] and in test [20] were -1.83, -2.26 and 0.178, respectively. Moreover, the z-score in test [2] was -0.0649 (inactive); in test [3], 0.679 (inactive); in [4] it was 0.905 (inactive); in [6], -0.881 (inactive); in test [14], -1.4 (inactive).

Turning to `COC(=O)[C@@H]1CC[C@H](C)[C@@H](c2ccc(C)cc2)N1C(=O)c1ccc(C=NO[C@H](C)c2cn([C@H](CO)Cc3ccccc3)nn2)cc1`, the composite z-score is 1.04 in [1]; 0.6 in [5]; 0.0943 in [7]; 1.19 in test [8]; 1.05 in [9]; 0.119 in test [10]. The composite z-score in test [11] was 0.652; in [12], 0.178; in test [13] it was 0.115; in test [15], 0.694; in test [16] it was 0.835; in test [17], 0.551. Besides, the composite z-score was 1.05 in [18], 0.81 in test [19] and 0.135 in test [20]. Further, the z-score in test [2] is 0.149 (inactive); in test [3], 0.0048 (inactive); in [4] it was 0.619 (inactive); in test [6], -0.551 (inactive); in test [14], -0.178 (inactive).

With `CCOC(=O)[C@H](CC(C)C)NC(=O)CCC1CC(OC(=O)NCCc2ccc(F)cc2)CC2(CCCC(COC(=O)NCCOc3ccccc3)O2)O1` (stereo not given in full), the composite z-score was 1.56 in test [1]; 2.21 in test [5]; -0.0965 in [7]; 0.676 in test [8]; 1.11 in [9]; -0.0828 in [10]. Also, the composite z-score was 1.4 in [11]; -0.0843 in test [12]; -0.545 in test [13]; 0.989 in test [15]; 0.508 in test [16]; 0.672 in [17]. For the same compound, the composite z-score is 1.1 in test [18], 1.52 in test [19] and -0.0219 in test [20]. The z-score in [2] is 0.407 (inactive); in test [3], 0.374 (inactive); in test [4] it was -0.445 (inactive); in test [6], -0.552 (inactive); in test [14] it was 0.119 (inactive).

As to `CCOC(=O)[C@H](CC(C)C)NC(=O)CCC1CC(OC(=O)NCCc2ccc(F)cc2)CC2(CCCC(COC(=O)NCC(c3ccccc3)c3ccccc3)O2)O1` (stereo not given in full), the composite z-score in test [1] was 1.41; in test [5] it was 2.59; in test [7], -0.105; in test [8], 0.569; in test [9], 0.499; in test [10], -0.127. In addition, the composite z-score in [11] was 1.1; in test [12] it was 0.096; in test [13], -0.437; in test [15] it was 0.588; in [16], 0.873; in test [17], 0.319. Also, the composite z-score in [18] is 0.824; in test [19] it was 0.697; in test [20] it was -0.0427. The z-score in [2] is -0.297 (inactive); in [3], 0.427 (inactive); in test [4], -1.3 (inactive); in test [6] it was -0.198 (inactive); in [14], 0.0587 (inactive).

As to `COC(=O)[C@@H]1CC[C@H](C)[C@@H](c2ccc(C)cc2)N1C(=O)c1ccc(C=NOCC[C@@H]2C=C[C@H](OC(C)=O)[C@@H](COC(C)=O)O2)cc1`, the composite z-score in test [1] is 0.903; in [5], 0.105; in test [7], -0.0736; in test [8], 0.647; in test [9] it was 0.792; in [10] it was -0.0397. Also, the composite z-score in test [11] was 0.35; in test [12] it was -0.33; in test [13], -0.684; in test [15] it was 0.402; in test [16] it was 0.637; in test [17], 0.49. For the same compound, the composite z-score in [18] amounted to 0.644; in [19] it was 0.948; in test [20] it was 0.323. In addition, the z-score in [2] is 1.09 (inactive); in [3] it was 1.58 (inactive); in test [4], 1.81 (inactive); in [6], 0.411 (inactive); in test [14], 0.566 (inactive).

Turning to `CCOC(=O)[C@H](Cc1ccccc1)NC(=O)CCC1CC(OC(=O)NCCc2ccc(F)cc2)CC2(CCCC(COC(=O)NCC3CCCCC3)O2)O1` (stereo not given in full), the composite z-score in [1] is 1.55; in test [5], 2.4; in [7], -0.106; in [8], 0.53; in test [9], 1.07; in [10], 0.0282. Moreover, the composite z-score is 0.711 in test [11]; -0.184 in test [12]; -0.761 in test [13]; 1.03 in [15]; 1.24 in test [16]; 0.53 in [17]. The composite z-score was 1.2 in test [18], 1.33 in test [19] and 0.0408 in [20]. Moreover, the z-score in [2] is 0.644 (inactive); in test [3] it was 0.432 (inactive); in test [4], 0.6 (inactive); in test [6] it was 0.18 (inactive); in test [14] it was -0.308 (inactive).

Regarding `COc1cccc([C@H]2Oc3ccc(OC)cc3C(=NOC[C@@H](O)COCc3ccco3)[C@@H]2O)c1`, the composite z-score is -1.03 in test [1]; -1.32 in [5]; -0.103 in [7]; -0.149 in test [8]; -1.88 in test [9]; -0.274 in test [10]. In addition, the composite z-score in [11] was -0.12; in test [12], -0.644; in [13], -0.798; in test [15], -0.0458; in test [16], -0.754; in test [17], -1.44. Moreover, the composite z-score in test [18] is -1.3; in [19], 0.13; in [20] it was 1.29. Also, the z-score in [2] was -2.24 (inactive); in test [3] it was -1.36 (inactive); in [4], -1.22 (inactive); in test [6] it was 0.32 (inactive); in test [14], -0.469 (inactive).

`COC(=O)[C@H](C)NC(=O)CCC1CC(OC(=O)NCc2ccc3c(c2)OCO3)CC2(CCCC(COC(=O)NCCc3ccccc3OC)O2)O1` (stereo not given in full): the composite z-score in [1] was 0.472; in test [5] it was 1.89; in test [7], -0.166; in test [8] it was 0.181; in [9] it was 0.0607; in test [10] it was -0.0798. For the same compound, the composite z-score in test [11] was 0.417; in [12], -0.037; in test [13], -0.24; in [15] it was 0.0774; in [16], 0.0268; in [17], -0.102. Besides, the composite z-score in test [18] was -0.108; in test [19], -0.253; in test [20] it was -0.28. In addition, the z-score in test [2] is -1.21 (inactive); in test [3], 0.124 (inactive); in [4] it was -0.167 (inactive); in [6], 0.872 (inactive); in test [14], -0.293 (inactive).

Regarding `CCOC(=O)[C@H](Cc1ccccc1)NC(=O)CCC1CC(OC(=O)NCc2ccc3c(c2)OCO3)CC2(CCCC(COC(=O)NCCC(C)C)O2)O1` (stereo not given in full), the composite z-score is 1.54 in test [1]; 1.95 in [5]; 0.0224 in [7]; 0.614 in test [8]; 0.671 in [9]; -0.068 in [10]. Moreover, the composite z-score in test [11] was 1.21; in [12], -0.197; in [13], -0.287; in test [15], 1.12; in test [16], 0.18; in [17] it was -0.0617. The composite z-score came out at 0.743 in [18], 0.415 in [19] and 0.367 in test [20]. In addition, the z-score in test [2] is 0.648 (inactive); in test [3], -0.29 (inactive); in test [4] it was -0.2 (inactive); in test [6], -0.167 (inactive); in test [14], 0.0184 (inactive).
